In PubChem BioAssay (Tox21):
Records with an inconclusive call do not appear. Activity calls are given as the source filed them. The call rests on the fitted dose curve; in most records, active means well fitted curve in the direction sought with a large enough effect in the repeat runs; inconclusive means weak or mixed curves; inactive means no such curve, though single readings can be large; an effect the other way counts as inactive or inconclusive.

Tests used:
[1] = qHTS assay to identify small molecule antagonists of the estrogen related receptor (ERR) signaling pathway from Tox21 library - cell viability counter screen (AID 1224834); further: nearly all actives have a fitted effect of over 30% in size
Outline: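 Cytotoxicity of test substances is gauged in the same ERR cells used for the antagonist screen, after 17.5 h of compound treatment at 37 C, by CellTiter-Fluor fluorescence measured after 30 min.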

[2] = target: Luciferin 4-monooxygenase (Photinus pyralis) (UniProt P08659); test: qHTS assay to identify small molecule inhibitors of firefly luciferase (AID 1224835); further: nearly all actives have a fitted effect of over 25% in size; on activity change, negative = inhibition: series mostly up to about 120 µM
Outline: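 Quantitative HTS format; KM concentrations of both substrates. Purified P. pyralis FLuc activity quantified from luminescence images.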

[3] = qHTS assay to identify small molecule agonists of the constitutive androstane receptor (CAR) signaling pathway - cell viability counter screen (AID 1224836); further: nearly all actives have a fitted effect of over 45% in size; on viability change, negative = cytotoxic: series mostly up to about 92 µM
Outline: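 Fluorescence from CellTiter-Fluor indicates live cells after 23 h exposure. The human hepatoma line expresses hCAR and a CYP2B6-2.2kb reporter. Incubation medium contains 0.75 uM PK11195 (final).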

[4] = qHTS assay to identify small molecule antagonists of the constitutive androstane receptor (CAR) signaling pathway - cell viability counter screen (AID 1224837); further: nearly all actives have a fitted effect of over 45% in size; on activity change, negative = cytotoxicity: series mostly up to about 92 µM
Outline: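 Multiplexed cytotoxicity read-out for the CAR antagonist screen: double-stable HepG2-CYP2B6-hCAR cells co-treated with 50 nM CITCO (final) and compound over 15 concentrations, incubated 23 hr, then assessed by CellTiter-Fluor fluorescence.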
On the % scale 0 is the no-effect control and ±100 the full control effect; potency means the concentration at half of the fitted maximal effect.

Chain of Luciferin 4-monooxygenase (Photinus pyralis) (P08659 whole entry, looked up): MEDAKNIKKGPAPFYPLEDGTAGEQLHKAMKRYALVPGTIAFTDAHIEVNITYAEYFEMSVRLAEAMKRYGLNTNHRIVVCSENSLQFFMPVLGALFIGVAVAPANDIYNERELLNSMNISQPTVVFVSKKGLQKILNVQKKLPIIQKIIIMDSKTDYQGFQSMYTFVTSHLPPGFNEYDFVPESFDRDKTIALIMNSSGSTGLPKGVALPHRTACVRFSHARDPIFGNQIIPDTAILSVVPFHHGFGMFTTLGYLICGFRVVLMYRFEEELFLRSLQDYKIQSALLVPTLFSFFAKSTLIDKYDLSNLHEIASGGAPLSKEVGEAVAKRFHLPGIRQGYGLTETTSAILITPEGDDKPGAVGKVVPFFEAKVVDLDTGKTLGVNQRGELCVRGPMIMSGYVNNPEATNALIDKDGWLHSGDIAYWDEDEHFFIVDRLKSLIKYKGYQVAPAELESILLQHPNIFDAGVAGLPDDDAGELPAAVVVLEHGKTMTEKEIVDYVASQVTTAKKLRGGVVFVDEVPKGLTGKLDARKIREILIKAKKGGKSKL

COc1cc(OC)nc(NC(=O)NS(=O)(=O)Nc2ccccc2C(=O)N(C)C)n1
inactive: Potency [1] | Potency [2] | Potency [3] | Potency [4]

CC(O)(c1ccc(Cl)cc1)c1ccc(Cl)cc1
inactive: Potency [2] | Potency [3] | Potency [4]
active: Potency [1] 61.1 µM

NC(=O)C1CO1 (stereo not drawn)
inactive: Potency [1] | Potency [2] | Potency [3] | Potency [4]

NCc1ccco1
inactive: Potency [1] | Potency [2] | Potency [3] | Potency [4]

CN[C@H]1CC[C@@H](c2ccc(Cl)c(Cl)c2)c2ccc(S(N)(=O)=O)cc21
active: Potency [1] 68.6 µM | Potency [3] 61.1 µM | Potency [4] 61.1 µM
inactive: Potency [2]

C=CC(=O)O[C@H]1C[C@@H]2CC[C@@]1(C)C2(C)C
inactive: Potency [1] | Potency [2] | Potency [3] | Potency [4]

COc1ccc(OC)c(N=Nc2c(O)ccc3ccccc23)c1
active: Potency [1] 24.3 µM | Potency [2] 6.33 µM | Potency [3] 30.6 µM | Potency [4] 24.3 µM

Cc1ccc2n[nH]nc2c1
inactive: Potency [1] | Potency [2] | Potency [3] | Potency [4]

CC(c1cc(C(C)(C)C)cc(C(C)(C)C)c1O)c1cc(C(C)(C)C)cc(C(C)(C)C)c1O
inactive: Potency [1] | Potency [2] | Potency [3] | Potency [4]

Nc1cc([N+](=O)[O-])ccc1Cl
inactive: Potency [1] | Potency [2] | Potency [3] | Potency [4]

[Cl][Dy]([Cl])[Cl]
inactive: Potency [1] | Potency [3] | Potency [4]
active: Potency [2] 28.3 µM

C=C[Si](C)(C)Cl
inactive: viability change, negative = cytotoxic [1] 5.38% [at 8.39 µM] | activity change, negative = inhibition [2] 5.1% [at 10.5 µM] | viability change, negative = cytotoxic [3] -0.0044% [at 8.39 µM] | activity change, negative = cytotoxicity [4] -8.76% [at 8.39 µM]

C1=CCCC1
inactive: Potency [1] | Potency [2] | Potency [3] | Potency [4]

O=C(CCN1CCC(c2ccccc2)C1)c1ccc2c(c1)OCCO2 (stereo not drawn)
inactive: Potency [1] | Potency [2] | Potency [3] | Potency [4]

CC(C)(C)C1=CC(=O)C(C(C)(C)C)=CC1=O
inactive: Potency [1] | Potency [2] | Potency [3] | Potency [4]

CCCCCCCCSCc1cc(C)c(O)c(CSCCCCCCCC)c1
inactive: Potency [1] | Potency [2] | Potency [3] | Potency [4]

CCOC(=O)[C@H](C)O
inactive: Potency [1] | Potency [2] | Potency [3] | Potency [4]

C1CCSC1
inactive: Potency [1] | Potency [2] | Potency [3] | Potency [4]

O=C1c2ccccc2C(=O)c2c(Cl)cccc21
inactive: Potency [1] | Potency [2] | Potency [3] | Potency [4]

O=[N+]([O-])c1ccc(CO)cc1
inactive: Potency [1] | Potency [2] | Potency [3] | Potency [4]

C=COCCCC
inactive: Potency [1] | Potency [2] | Potency [3] | Potency [4]

CC(C)c1ccc2sc3ccccc3c(=O)c2c1
active: Potency [2] 1.59 µM
inactive: Potency [1] | Potency [3] | Potency [4]

CC1(C)[C@H]2CC[C@]1(C)C(=O)C2
inactive: Potency [1] | Potency [2] | Potency [3] | Potency [4]

Cc1cccc(C)c1C
inactive: Potency [1] | Potency [2] | Potency [3] | Potency [4]

CC1CCC(C(C)(C)O)CC1 (stereo not drawn)
inactive: Potency [1] | Potency [2] | Potency [3] | Potency [4]

C/C=C/C(=O)OCC(C)C
inactive: Potency [1] | Potency [2] | Potency [3] | Potency [4]

CCc1cccc(CC)c1
inactive: Potency [1] | Potency [2] | Potency [3] | Potency [4]

CCSCC
inactive: Potency [1] | Potency [2] | Potency [3] | Potency [4]

Clc1cccc(Cl)n1
inactive: Potency [1] | Potency [2] | Potency [3] | Potency [4]

Oc1ccc(Cl)cc1C1CCCC1
inactive: Potency [1] | Potency [2] | Potency [3] | Potency [4]

CCCCCCCCc1ccc(Nc2ccc(CCCCCCCC)cc2)cc1
inactive: Potency [1] | Potency [2] | Potency [3] | Potency [4]

CCCC(C)C=O (stereo not drawn)
inactive: Potency [1] | Potency [2] | Potency [3] | Potency [4]

CCCCCCCCCCCCCCCCC(C(=O)O)C(O)(CC(=O)O)C(=O)O (stereo not drawn)
inactive: Potency [1] | Potency [2] | Potency [3] | Potency [4]

CC(C)=CCC[C@H](C)CC=O
inactive: Potency [1] | Potency [2] | Potency [3] | Potency [4]

C/C=C/C(=O)C1=C(C)C=CCC1(C)C
inactive: Potency [1] | Potency [2] | Potency [3] | Potency [4]

c1ccc(-c2ccccc2-c2ccccc2)cc1
inactive: Potency [1] | Potency [2] | Potency [3] | Potency [4]

c1ccc(-c2ccc(C(c3ccccc3)n3ccnc3)cc2)cc1 (stereo not drawn)
inactive: Potency [2] | Potency [3] | Potency [4]
active: Potency [1] 33.5 µM

O=C1OC(=O)c2cc(-c3ccc4c(c3)C(=O)OC4=O)ccc21
inactive: Potency [1] | Potency [2] | Potency [3] | Potency [4]

CC(CC(C)(C)C)CC(C)(C)CC(C)(C)C (stereo not drawn)
inactive: Potency [1] | Potency [2] | Potency [3] | Potency [4]

C=CC(=O)OCCOC1C2CCC1C1CC=CC12 (stereo not drawn)
inactive: viability change, negative = cytotoxic [1] -4.69% [at 19 µM] | activity change, negative = inhibition [2] -9.04% [at 23.6 µM] | viability change, negative = cytotoxic [3] -2.57% [at 19 µM] | activity change, negative = cytotoxicity [4] -0.771% [at 19 µM]

O=C1C=CC(=O)N1c1cccc(N2C(=O)C=CC2=O)c1
active: Potency [1] 54.5 µM | Potency [3] 61.1 µM | Potency [4] 61.1 µM

CCCCCCCCOC(=O)c1cc(O)c(O)c(O)c1
inactive: Potency [2] | Potency [4]
active: Potency [1] 24.3 µM

CCOc1nc(F)cc2nc(S(=O)(=O)Nc3c(Cl)cccc3C(=O)OC)nn12
inactive: Potency [1] | Potency [3] | Potency [4]

CCC(O)CO (stereo not drawn)
inactive: Potency [1] | Potency [2] | Potency [3] | Potency [4]

CN1CCN(C)CC1
inactive: Potency [1] | Potency [2] | Potency [3] | Potency [4]

C=Cc1ccncc1
inactive: Potency [1] | Potency [3] | Potency [4]

C=CC(C)(C)O
inactive: Potency [1] | Potency [2] | Potency [3] | Potency [4]

CCc1cccc(C)c1N(C(=O)CS(=O)(=O)O)C(C)COC (stereo not drawn)
inactive: Potency [1] | Potency [2] | Potency [3] | Potency [4]

Clc1ccc2c(Cl)ccnc2c1
inactive: Potency [1] | Potency [3] | Potency [4]

C=C1CC[C@H]2O[C@]2(C)CC[C@@H]2[C@@H]1CC2(C)C
inactive: Potency [1] | Potency [2] | Potency [3] | Potency [4]

O=C(c1ccccc1)c1ccc(Cl)cc1
inactive: Potency [1] | Potency [3] | Potency [4]

Cc1ccc2nc(-c3ccc(N)cc3)sc2c1S(=O)(=O)O
inactive: Potency [1] | Potency [3] | Potency [4]
active: Potency [2] 1.39 µM

CO[Si](OC)(c1ccccc1)c1ccccc1
inactive: Potency [1] | Potency [2] | Potency [3] | Potency [4]

COc1cc(/C=C/C(=O)CC(=O)/C=C/c2ccc(O)c(OC)c2)ccc1O
active: Potency [1] 21.8 µM | Potency [2] 28.4 µM | Potency [4] 24.5 µM

CN(C[C@@H](CC[N+]12CCC(C3CCCCC3)(CC1)CC2)c1ccc(Cl)c(Cl)c1)C(=O)c1cc(C(F)(F)F)cc(C(F)(F)F)c1
inactive: Potency [2]
active: Potency [1] 48.6 µM | Potency [4] 68.6 µM

Nc1ccc2c(S(=O)(=O)O)cccc2c1S(=O)(=O)O
inactive: Potency [1] | Potency [2] | Potency [4]

CCNc1nc(NC(C)(C)C)nc(OC)n1
inactive: Potency [1] | Potency [2] | Potency [3] | Potency [4]

CCc1cccc(C)c1N(C(=O)C(=O)O)C(C)COC (stereo not drawn)
inactive: Potency [1] | Potency [2] | Potency [3] | Potency [4]

COCCC(=O)OC
inactive: Potency [1] | Potency [2] | Potency [3] | Potency [4]

Nc1c(Br)cc([N+](=O)[O-])cc1Br
inactive: Potency [1] | Potency [2] | Potency [3] | Potency [4]

Cc1ccc(C2OC[C@@H]3OC(c4ccc(C)cc4)O[C@H]([C@H](O)CO)[C@@H]3O2)cc1 (stereo partly drawn)
inactive: Potency [1] | Potency [2] | Potency [3] | Potency [4]

Cc1ccc(C=O)cc1
inactive: Potency [1] | Potency [2] | Potency [3] | Potency [4]

Oc1ccc(C2(c3ccc(O)c(C4CCCCC4)c3)CCCCC2)cc1C1CCCCC1
active: Potency [1] 61.1 µM | Potency [3] 48.6 µM | Potency [4] 27.3 µM
inactive: Potency [2]

Cc1cccc2c1ccc1ccccc12
inactive: Potency [1] | Potency [3] | Potency [4]

CCCCCCCCCCCC(=O)Cl
inactive: Potency [1] | Potency [3] | Potency [4]
active: Potency [2] 39.9 µM

O=C(O)C[C@H](O)C[C@H](O)/C=C/c1c(C2CC2)nc2ccccc2c1-c1ccc(F)cc1
inactive: viability change, negative = cytotoxic [1] 0.576% [at 19 µM] | activity change, negative = inhibition [2] 5.31% [at 23.6 µM] | viability change, negative = cytotoxic [3] -13.2% [at 19 µM] | activity change, negative = cytotoxicity [4] -0.918% [at 19 µM]

C=C(C)CCO
inactive: Potency [1] | Potency [2] | Potency [3] | Potency [4]

Cc1cc(F)ccc1-c1cc(N2CC[C@@H](O)[C@H]2CO)ncc1N(C)C(=O)C(C)(C)c1cc(C(F)(F)F)cc(C(F)(F)F)c1
active: Potency [1] 42.6 µM
inactive: Potency [2] | Potency [4]

N#Cc1nc(Cl)c(Cl)c(Cl)c1Cl
active: Potency [1] 27.3 µM | Potency [3] 43.3 µM | Potency [4] 27.3 µM
inactive: Potency [2]

NCc1cccc(C2CCN(C(=O)c3ccc(C#Cc4ccccc4F)o3)CC2)c1
inactive: Potency [2]
active: Potency [1] 68.6 µM | Potency [4] 68.6 µM

CCN(CC)c1ccc(C=O)c(O)c1
inactive: Potency [1] | Potency [3] | Potency [4]

CCC(=O)OC/C=C(\C)CCC=C(C)C
inactive: Potency [1] | Potency [2] | Potency [3] | Potency [4]

CCN(CC)c1ccc(C=O)cc1
inactive: Potency [1] | Potency [3] | Potency [4]

CSc1nnc(C(C)(C)C)c(=O)[nH]1
inactive: Potency [1] | Potency [2] | Potency [3] | Potency [4]

CCOC(=O)[C@H](O)[C@@H](O)C(=O)OCC
inactive: Potency [1] | Potency [2] | Potency [3] | Potency [4]

Cc1ccc(S(=O)(=O)C(I)I)cc1
active: Potency [1] 61.1 µM | Potency [2] 39.9 µM | Potency [3] 48.6 µM | Potency [4] 34.4 µM

c1ccc(-c2nc3ccccc3[nH]2)cc1
inactive: Potency [1] | Potency [4]
active: Potency [2] 5.64 µM

CC1(C)[C@H](C(=O)OCc2cccc(Oc3ccccc3)c2)[C@@H]1C=C(Cl)Cl
inactive: Potency [1] | Potency [2] | Potency [3] | Potency [4]

CC(C)C(=O)C(C)C
inactive: Potency [1] | Potency [2] | Potency [3] | Potency [4]

O=C(Cl)c1ccc(Cl)cc1Cl
active: Potency [2] 25.2 µM
inactive: Potency [1] | Potency [3] | Potency [4]

CC(Cc1ccc(O)c(O)c1)C(C)Cc1ccc(O)c(O)c1 (stereo not drawn)
active: Potency [2] 71 µM
inactive: Potency [3] | Potency [4]

O=C1OC2(c3ccccc31)c1ccc(O)c(Br)c1Oc1c2ccc(O)c1Br
active: Potency [2] 35.6 µM
inactive: Potency [4]

CCOC(=O)C1=NN(c2ccc(Cl)cc2Cl)C(C)(C(=O)OCC)C1 (stereo not drawn)
inactive: Potency [2] | Potency [3] | Potency [4]
